Laboratory results published in PubChem BioAssay AID686978 (National Center for Advancing Translational Sciences (NCATS), 2013).
In all, about 420,000 compounds went through this assay and about 64,000 (15%) were called active. Another 27% or so got no clear call; they are omitted. Calls follow the shape of the dose curve; as a rule, active = well fitted inhibition curve with a large enough effect; inconclusive = small, poorly fitted or top-dose-only effect; inactive = flat fitted curve, though single readings scatter. Not all results are given here. Entries that show only a call come without a potency.

assay: qHTS for Inhibitors of human tyrosyl-DNA phosphodiesterase 1 (TDP1): qHTS in cells in absence of CPT; details: DT40 Tdp1-/- hTDP1 cells, no CPT, ATP luminescence, 48 h; activity change, negative = growth inhibition: at 46.2 µM (top of the series); also: nearly all actives have a fitted effect of over 55% in size
Summary of the method: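 Luminescent ATP content (CellTiter-Glo) served as the growth readout. Knockout chicken DT40 cells expressing human TDP1 were exposed to compounds without camptothecin for a minimum 48 hr at 37 °C.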
Potency is read from the fitted curve at half-maximal effect.

Row | Compound | Potency
1 | CCCS(=O)(=O)NC(=O)C1(C)CCCN(C(=O)c2cc(C)on2)C1 (stereo not drawn) | inactive
2 | CCCOc1ccc(C2NC(=O)NC(c3ccccc3)=C2C(C)=O)cc1OCC (stereo not drawn) | 23.1 µM (active)
3 | Cc1ccc(Cl)cc1NC(=O)C1CCCN(c2cnccn2)C1 (stereo not drawn) | inactive
4 | CC1CN(C(=O)c2ccccc2NS(=O)(=O)c2cccc([N+](=O)[O-])c2)CC(C)O1 (stereo not drawn) | inactive
5 | CCOc1ccc2[nH]c3nc(SCC(=O)NC4CCCC4)nnc3c2c1 | 6.51 µM (active)
6 | COc1ccc(-c2csc(NC(=O)CCCc3cccs3)n2)cc1 | inactive
7 | Cc1cccc(C)c1NC(=O)CNC(=O)c1ccc(N2CCOCC2)c([N+](=O)[O-])c1 | inactive
8 | O=C(c1ccc(N2CCOCC2)c([N+](=O)[O-])c1)N1CCN(S(=O)(=O)c2cccs2)CC1 | 16.4 µM (active)
9 | CCCCN(C(=O)/C=C/c1ccco1)c1c(N)n(CC(C)C)c(=O)[nH]c1=O | inactive
10 | Nc1nnnn1/N=C/c1cc([N+](=O)[O-])ccc1O | inactive
11 | CC1CN(C(=O)c2cc(COc3c(F)cccc3F)on2)CCN1C (stereo not drawn) | inactive
12 | CCCCc1ccc(S(=O)(=O)NC(=O)C2(C)CCN2C(=O)c2c(C)noc2C)cc1 (stereo not drawn) | inactive
13 | CSCCC(NC(=O)C1CCC(C)CC1)C(=O)NCc1ccco1 (stereo not drawn) | inactive
14 | COCCn1c(SC(C)C(=O)NC2CC2)nnc1-c1cccc(C)c1 (stereo not drawn) | inactive
15 | COc1cc(C(=O)N/C(=C\c2cn(C)c3ccccc23)C(=O)N2CCOCC2)cc(OC)c1OC | inactive
16 | CCC(=O)Nc1ccc2c(c1)nc(CCN1CCN(C)CC1)n2C | inactive
17 | COc1ccc(-c2ocnc2C(=O)Nc2ccc3c(c2)CCC3)cc1 | inactive
18 | O=c1nc(N/N=C/c2ccco2)cn[nH]1 | inactive
19 | NC(=O)[C@H]1CC2(CC(c3cccc(NC(=O)[C@H]4CCC(=O)N4)c3)=NO2)CN1C(=O)c1ccccc1C(=O)c1ccccc1 (stereo partly drawn) | inactive
20 | Cc1c(Cl)cccc1NC(=S)NCc1ccc2c(c1)OCO2 | inactive
21 | CNC(=O)CN1C(=O)c2ccccc2S1(=O)=O | inactive
22 | CCC(Oc1ccccc1)C(=O)NCc1cccnc1 (stereo not drawn) | inactive
23 | CCCCNC(=O)C1(O)c2ccccc2NC(=O)N1c1ccc(Cl)cc1 (stereo not drawn) | inactive
24 | CCOC(=O)N1CCN(C(=O)C2CCCN(c3ncnc4c3sc3cccc(F)c34)C2)CC1 (stereo not drawn) | 6.51 µM (active)
25 | COC(=O)[C@@]12C[C@@H](CC(=O)N3CCCCC3)C(=O)N(Cc3ccc4c(c3)OCO4)C1=CCC(C)(C)C2 | 20.6 µM (active)
26 | COc1ccc(Cc2nnc(NC(=O)c3ccc(OC)cc3OC)s2)cc1 | inactive

Row | Compound | Potency
27 | Cc1csc(-c2nc3ccccc3n2C)n1 | 18.8 µM (active)
28 | Cc1cccc(C(=O)N2CCC(c3nc4ccccc4s3)CC2)c1 | inactive
29 | O=C(CN1C(=O)NC2(CCOc3ccccc32)C1=O)NCc1ccc(F)cc1 (stereo not drawn) | inactive
30 | NC(=O)c1ccsc1NC(=O)COC(=O)Cc1n[nH]c(=O)c2ccccc12 | inactive
31 | Cc1cc(C(C)(C)C)cc(S(=O)(=O)Nc2ccc(C(=O)O)cc2)c1C | inactive
32 | CC1CSc2nnc(CCc3ccccc3)n21 (stereo not drawn) | inactive
33 | COc1ccc(OC)c(-n2nnc3c(sc4nc(C)c(Br)c(C)c43)c2=O)c1 | inactive
34 | COc1cccc(-n2c(=S)sc3c(=O)n(-c4ccccc4C)c(SCC(=O)O)nc32)c1 | inactive
35 | FC(F)(F)c1cc(Nc2nc3ccccc3c3nncn23)ccc1Cl | 16.4 µM (active)
36 | COC(=O)c1ccc2ccccc2c1OC1OC(CO)C(O)C(O)C1NC(C)=O (stereo not drawn) | inactive
37 | COc1cc(CCC(=O)OCC(=O)Nc2cccc(S(N)(=O)=O)c2)cc(OC)c1OC | inactive
38 | CCN(CCCNC(=O)CCn1c(=O)[nH]c2ccsc2c1=O)c1ccccc1 | inactive
39 | C=C1CCN([C@H](C(=O)NCc2cc(OC)c(OC)c(OC)c2)C(C)C)S(=O)(=O)c2ccccc21 | inactive
40 | COc1ccc(CNC(=O)COc2ccccc2C(=O)c2cnn(-c3ccccc3)c2)cc1OC | 14.6 µM (active)
41 | COC(=O)c1ccccc1NC(=O)CSc1ccccn1 | inactive
42 | C[C@H](NC(=O)C1CC(=O)N(c2ccc3c(c2)OCO3)C1)C(=O)NCc1ccco1 (stereo partly drawn) | inactive
43 | O=C(NCCc1ccccn1)c1ccc(COc2ccccc2)o1 | inactive
44 | O=C(NC(Cc1c[nH]c2ccccc12)C(=O)O)/C(=C/c1ccco1)NC(=O)c1ccccc1 (stereo not drawn) | inactive
45 | C=CCn1c(-c2ccc(Cl)cc2)ccc(C#N)c1=O | inactive
46 | CS(=O)(=O)N(CC(=O)N1CCCC1)Cc1ccccc1 | inactive
47 | O=C(CNC(=O)c1ccccc1F)c1ccc(Br)cc1 | inactive
48 | CC(=O)Nc1ccc(S(=O)(=O)NNC(=O)CCc2ccccc2)cc1 | inactive
49 | Cc1cccc(C)c1NC(=O)N1CC=C(n2c(=O)[nH]c3ccccc32)CC1 | 20.6 µM (active)
50 | CN1C(=O)c2ccc(NC(=O)C3CCCCC3)cc2C1=O | inactive
51 | CCOC(=O)c1cccc(NC(=O)C(Cc2ccccc2)NS(=O)(=O)c2cccc3nsnc23)c1 (stereo not drawn) | 23.1 µM (active)
52 | CC(C)(C)OC(=O)C1=C(CO)CS[C@@H]2[C@H](NC(=O)Cc3ccccc3)C(=O)N12 | inactive

Row | Compound | Potency
53 | COc1ccc(Cn2cc(CN3CCS(=O)(=O)N(Cc4ccc(-c5cccc(Cl)c5)cc4)C(C)C3=O)nn2)cc1 (stereo not drawn) | 25.9 µM (active)
54 | O=C(NCCN1CCOCC1)C1CCN(S(=O)(=O)c2ccccc2)CC1 | inactive
55 | CCc1cccc(NC(=O)CCNS(=O)(=O)c2cccc3nonc23)c1 | inactive
56 | Cc1cccc(C(=O)OCC(=O)Nc2sc3c(c2C#N)CCC3)c1 | inactive
57 | COc1ccc(NC(=O)CNc2cc(S(=O)(=O)N3CCOCC3)ccc2N2CCOCC2)c(OC)c1 | inactive
58 | Cc1ccccc1CN1C[C@@H]2C[C@@H](c3ccc4nsnc4c3)N3CCC[C@@]23C1=O | 20.6 µM (active)
59 | CCc1cc2c(=O)c(-c3nc4ccccc4n3C)c(CCCC(=O)O)oc2cc1OC(=O)C(C)(C)C | inactive
60 | Cc1ccc2nc(COc3cccc(NC(=O)c4ccccc4Cl)c3)cc(=O)n2c1 | inactive
61 | Cc1cc2cc(CNC(=O)c3cccs3)ccc2[nH]1 | inactive
62 | Cc1ccc(C)c2sc(NC(=O)c3ccc(S(=O)(=O)N4CCCC4)cc3)nc12 | 29.1 µM (active)
63 | COc1ccc(-c2ccc3c(c2)[C@@H]2C[C@H](N(C)S(=O)(=O)c4ccccc4)[C@H]([C@H](C)O)C(=O)N2CC3)cc1 | 16.4 µM (active)
64 | Cc1ccc2cccc(OCCCOc3ccccc3CO)c2n1 | 23.1 µM (active)
65 | O=C(Nc1ccc(NC(=O)c2cccs2)cn1)c1ccco1 | inactive
66 | Cc1ccnc(NS(=O)(=O)c2ccc(NC(=O)c3ccc(S(=O)(=O)N4CCOCC4)cc3)cc2)n1 | inactive
67 | CCOc1ccc(Br)cc1S(=O)(=O)Nc1cccc(S(=O)(=O)N(CC)CC)c1 | inactive
68 | CC(NC(=O)COC(=O)c1ccc2c(c1)OCO2)c1ccccc1 (stereo not drawn) | inactive
69 | CC(=O)c1c(C)n(-c2ccc(C)cc2)c2ccc(O)cc12 | inactive
70 | COc1ccc(NC(=O)Nc2cccc3cccnc23)cc1 | inactive
71 | CCO[C@H]1OC(C(=O)N2CCOCC2)=C[C@@H](c2ccc3c(c2)OCO3)[C@@H]1CCCO | inactive
72 | CC(C)(C)NC(=O)CSc1nnc(NC(=O)CCc2ccccc2)s1 | inactive
73 | NC(=O)c1ccc(N2CCCC2)nc1 | inactive
74 | COc1ccccc1NC1=NC2(CCCC2)N=C(N)N1 | inactive
75 | CC(C)(CCl)C(=O)Nc1ccc(Sc2ccc(F)cc2)cc1 | 7.31 µM (active)
76 | COC(=O)c1cc2n(n1)CCCNC2=O | inactive
77 | C=CCO/N=C/C1=C(O)C(C(=O)OC)C(C)(C)CC1=O (stereo not drawn) | inactive
78 | COc1ccc(CCN(C)C(=O)C2CCCN(Cc3ccc(OC)c(OC)c3)C2)cc1OC (stereo not drawn) | inactive

Row | Compound | Potency
79 | O=C(/C=C/c1cc2c(cc1Br)OCO2)NCc1ccc(Cl)cc1 | inactive
80 | CCCCn1c(SCC(=O)N2CCCC2=O)nc2cc(S(N)(=O)=O)ccc21 | inactive
81 | COc1ccc(NC(=S)N2CCc3cc(OC)c(OC)cc3C2)cc1 | inactive
82 | COCCn1c(SCC(=O)Nc2ccccc2F)nc2c(c1=O)SCC2 | inactive
83 | O=C(NC1CCCCC1)C(c1cc2ccccc2o1)n1c(=O)c(-c2ccco2)nc2ccccc21 (stereo not drawn) | 16.4 µM (active)
84 | CC[C@]1(O)CC2CN(CCc3c([nH]c4ccccc34)[C@@](C(=O)OC)(c3cc4c(cc3OC)N(C=O)[C@H]3[C@@](O)(C(=O)OC)[C@H](OC(C)=O)[C@]5(CC)C=CCN6CC[C@]43[C@@H]65)C2)C1 (stereo partly drawn) | inactive
85 | O=C(COC(=O)c1n[nH]c2ccccc12)Nc1ccccc1Br | inactive
86 | O=C(O)C(NS(=O)(=O)c1cccc2nsnc12)c1ccccc1 (stereo not drawn) | inactive
87 | C=CCN1C(=O)c2ccc(C(=O)N3CCC(C(=O)OCC)CC3)cc2C1=O | inactive
88 | O=C(N/N=C/c1ccsc1)c1cc(O)cc(O)c1 | inactive
89 | O/N=C1\CC2(Cc3nonc31)OCCO2 | inactive
90 | O=c1c(NCc2cccs2)nccn1-c1ccccc1 | inactive
91 | COc1ccc(CCN2C(=O)c3oc4cc(C)cc(C)c4c(=O)c3C2c2ccccc2F)cc1OC (stereo not drawn) | 2.91 µM (active)
92 | CC12CN3CCN(CC(C3)/C1=N\NC(=O)c1ccccc1N)C2 | inactive
93 | CC(=O)Nc1ccc(NC(=O)CSc2nnc3c4cc(Br)ccc4n(C)c3n2)cc1 | inactive
94 | COC(=O)Cc1csc(Nc2c(C)n(C)n(-c3ccccc3)c2=O)n1 | inactive
95 | CC1(C)S[C@@H]2[C@H](NC(=O)COc3ccccc3)C(=O)N2C1C(=O)OCc1ccccc1 (stereo partly drawn) | inactive
96 | COc1ccc(CCC(=O)c2c(O)cc(OC3OC(CO)C(O)C(O)C3O[C@@H]3OC(C)C(O)C(O)C3O)cc2O)cc1O (stereo partly drawn) | inactive
97 | CCOc1ccc(CN2CCN(Cc3ccc4cc(F)ccc4n3)CC2CCO)cc1 (stereo not drawn) | 25.9 µM (active)
98 | Cc1[nH]c2c(C(=O)N3CCCC(CCC(=O)NCc4ccccc4F)C3)cccc2c1C (stereo not drawn) | 20.6 µM (active)
99 | CCC(C)NC(=O)Cn1c(=O)n(-c2ccc(Cl)cc2)c(=O)c2c3c(sc21)CCCC3 (stereo not drawn) | inactive
100 | COCCn1c(CN2CCC(Cc3ccccc3)CC2)nc2c1c(=O)n(C)c(=O)n2C | 7.31 µM (active)
101 | CCc1ccccc1NC(=O)c1cccs1 | inactive
102 | COc1ccccc1-c1cc2nc(C)c(CCC(=O)O)c(C)n2n1 | inactive
103 | Cc1ccc(C)n1-c1nnc(N2CCC(C(=O)NCc3ccccc3Cl)CC2)s1 | 18.4 µM (active)
